Our source for the MAPPIT interaction score values is the supplement of paper PMC10105736.

Common to all, as to assay: MAPPIT interaction score (arbitrary units); higher = stronger binary interaction signal, active = hit call of the paper
Assay [1] deals with CG6664. The following applies: MAPPIT configuration: N-N; pair source set: DPIM.
Assay [2] addresses CG5883. The following applies: MAPPIT configuration: N-N; pair source set: RRS.
The target of assay [3] is CG7137. The following applies: pair source set: Lit-BM-16.
For assay [4], the target named is CG6996. Conditions: MAPPIT configuration: N-N; pair source set: Finley_Y2H;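 active = MAPPIT score above the 99th percentile of random reference set scores in the same batch; inactive = at or below it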.
Assay [5] concerns the target Mcad. Conditions: MAPPIT configuration: N-N; pair source set: Lit-BS-16.
For assay [6], the target named is Treh. Conditions: MAPPIT configuration: N-N; pair source set: Finley_Y2H.
The target of assay [7] is Unr. Conditions: pair source set: Lit-BM-16.
Assay [8] has as its target gcm. The following applies: MAPPIT configuration: N-N; pair source set: Finley_Y2H.
Assay [9] addresses noi. Conditions: MAPPIT configuration: N-N; pair source set: Finley_Y2H.
The target of assay [10] is prd. The following applies: MAPPIT configuration: N-N; pair source set: Finley_Y2H.
In assay [11] the target is CG5854. Conditions: MAPPIT configuration: N-N; pair source set: Curagen_high_conf.
Assay [12] has as its target Zip88E. Conditions: MAPPIT configuration: N-N; pair source set: Lit-BS-16.
For assay [13], the target named is CG7407. The following applies: MAPPIT configuration: N-C; pair source set: screen_3.
Assay [14] concerns the target Dpm3. Conditions: MAPPIT configuration: N-C; pair source set: screen_4.
The target of assay [15] is CG6933. The following applies: MAPPIT configuration: N-N; pair source set: Lit-BS-16.
For assay [16], the target named is CG7548. Conditions: MAPPIT configuration: N-N.
Assay [17] concerns the target CG7044. The following applies: MAPPIT configuration: N-N; pair source set: Lit-BS-16.
Assay [18] addresses aspr. Conditions: MAPPIT configuration: N-N; pair source set: Lit-BS-16.
The target of assay [19] is CG6683. The following applies: MAPPIT configuration: N-N; pair source set: Lit-BS-16.
Assay [20] concerns the target CG8654. Conditions: MAPPIT configuration: N-N; pair source set: DPIM.
The target in assay [21] is vih. Conditions: MAPPIT configuration: N-N; pair source set: Curagen_low_conf.
In assay [22] the target is CG6712. Conditions: MAPPIT configuration: N-N; pair source set: DPIM.
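Note: HEK293T cells with Epo stimulation, STAT-responsive firefly luciferase reporter, fold induction versus unstimulated cells divided by the larger fold induction of two negative controls lacking either bait or prey.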

B1: Cbp80 (protein)
chain: MSRRRAHDTEDEGYDHRRNKRRRVSENQEIEDRLESLILRVGERSTSSVESNLEGLVSVLEADLGTFRLKILRILSDCAVRMPEKCTVYTTLVGLLNAKNYKFGGEFVDHMVKTFKESLKMCRWDAARYSLRFLADLVNCHVISATSLLQLLDTMIDVSNEDTVPQVRRDWFVFAVLSTLPWVGRDLYEKKESALESLLLRIEVYLNKRSKKHHNALRVWSSDAPHPQEEYLDCLWAQIRKLRQDNWAEKHIPRPYLVFDSILCEALQHNLPTIVPPPHHDNFEYPMPWVVYRMFDYTDCPDGPNLPGAHSIERFLIEEHLHHIIETYHHERKDCAAQLLSFPYKHKIPLEYCIVEVVFAELFHMPTPRYLDICYGSILIELCKLQPATLPQVLAQATEILFMRIDSMNTSCFDRFVNWFSYHLSNFKFTWSWDEWDSCLLLDGEHPRPKFIQEVLQKCLRLSYHQRITEMMPTTYAKLIPLTPVPNYKYANEEAANLPGTTVAHQLVVAIRQKCTPEEVVNILKDIPNSGYSGEEMSDGSFNALKIDVFVQTLLNLGSKSFSHSFAAISKFHSVFRALAETEEAQICILHNIFELWSSHQQMMVVLIDKLLKLQIVDCSAVATWIFSKEMTGEFTKLYLWEILHLTIKKMNKHVIKLNTELSEAKEKLAKADSSSSDSEDDSSHKRKKPITHADKPSEEVVERMEEKLEAANVNQKRLFLIVFQRFIMILSEHLLRSDTDGRDPDTDWYRWTIGRLQQVFLMHHEQVQKYSSTLETLLFTSDLDTHILEVFQQFVALRA
For B1, the MAPPIT interaction score in assay [1] was -0.12 (inactive).

B2: mRpL39 (protein)
chain: MSAATKLHKTSWCALRQLQQYRTKANFSGSSASLAKRNDLFNQEQRRQRDAVGRIDKIEVRYLGLPEDVTLVMNGNISTPFNCAQHLSEGHCKRSALALIDGSVPWDMHRPLQESCTLQLLNFHVSEPHVVNKAFWRTCSFMLGAALNRAFKPEANLQLHSFPGPNIKSGSFVHDIVLQTQNWEPGKEEMRALSAEMVKLAAQDLRIERLDVQQDLAQEMFKDSKYKSEQLPSISQQTNGRVTLYRLGDHIDISRGPMVASTSFLGKCVISAAHKVAEEGPSGAFYRIQGVALPSGFQLNHVAFGVLEERSKKPSPARLPNEPFEEQQQLQLS
Regarding B2, the MAPPIT interaction score in assay [2] was -0.604 (inactive).

B3: grau (protein)
chain: MDICRLCLRGVSGAQMCLQIFDVDSGESKVAEVLRQHFWFEVLPNDEISKVICNVCWTQVSEFHQFYVSIQEAQVIYATTSKFKQDPEMVNTSWPEEVLMPADVLAVDNDVGAQINVNPLDELDLSQPMSPEDSKVGIKTERQSPDMELLFEDANNEQDEDYEDDEDDDTDDLIVTRSGRKRKRDVAKPAKTKRGTVSVGRKGKEKMVVKRGPPKRIFKMERLPPFCKEDEELIKRYIVMGCELCIFLAEDFDGIREHFKDKHPDERPYIKCCGRKLNKRCLIQEHARRHENPEYIKCKDCGKVFANSSVLRAHWLVHHVPDEECDFQCEDCGKRFSRRNLLELHKGSHVPVNERKFICPQCPKHNAFATEYHMQVHISMQHRKAANICHVCGKKIKDKAVFEKHVRLHFEESGPRIKCPRPDCESWLKDEDNLKQHLRRHNDEGKLFICSECGKSCKNSRALIGHKRYSHSNVIYTCEQCGKTFKKDISLKEHMAQHTGEPLYKCPFCPRTFNSNANMHSHKKKMHPVEWDIWRKTKTGSSQKVLPSAQVAQMFRDDADVAAIANDYSG
For the molecule B3, the MAPPIT interaction score in [3] (MAPPIT configuration: N-C) is 3.33 (inactive); in [3] (MAPPIT configuration: N-N) it was 0.66 (inactive).

B4: Sxl (protein)
chain: MYGNNNPGSNNNNGGYPPYGYNNKSSGGRGFGMSHSLPSGMSRYAFSPQDTEFSFPSSSSRRGYNDFPGCGGSGGNGGSANNLGGGNMCHLPPMASNNSLNNLCGLSLGSGGSDDLMNDPRASNTNLIVNYLPQDMTDRELYALFRAIGPINTCRIMRDYKTGYSFGYAFVDFTSEMDSQRAIKVLNGITVRNKRLKVSYARPGGESIKDTNLYVTNLPRTITDDQLDTIFGKYGSIVQKNILRDKLTGRPRGVAFVRYNKREEAQEAISALNNVIPEGGSQPLSVRLAEEHGKAKAAHFMSQMGVVPANVPPPPPQPPAHMAAAFNMMHRGRSIKSQQRFQNSHPYFDAKKFI
As for B4, the MAPPIT interaction score in [4] is 0.192 (inactive); in assay [5] it was 1.44 (inactive); in [6] it was -0.289 (inactive); in [7] (MAPPIT configuration: N-C) it was 3.02 (inactive); in assay [7] (MAPPIT configuration: N-N), 2.17 (inactive); in [8] it was -0.368 (inactive). Moreover, the values for the MAPPIT interaction score in [9] and in assay [10] were 4.3 (active) and -0.691 (inactive), respectively.

B5: pip (protein)
chain: MSLNAERSYKMKLRDVENAFKYRRIPYPKRSVELIALLAISCTFFLFMHTNKLNSRLKEMEVKLQPSEFSALGLTGNHISGHDAGKHDDINTLHGTYQYLKSTGQKVGYNVHDRRSSEEQLRTPTAHGHHHDHHSHHHHMHQQEKIDGHKHKASHDKQLAVPDNKHKEDEVHYEDDEDEVEENDDDLANDVGTTDSEGFNFKADLLNNTKYAEVDFVFFNRVPKVGSQSLMELMARLGKINGFTHARNKGSAHETIVMNKQRQNDLIADLLTRPKPHIYSQHIAYINFTRFHLPKPIYINLIRDPIDRIISWHYYIRAPWYYRDMQAKLGENAIPMPSEEFMNLDLDTCVRNHDPHCTFTQMQIKNPVGDHRRQTLFFCGMNQKLCMPFNSEAAMQKAKRTVETEYAVVGTWEDTNITLSVLEAYIPRYFRNAKVAYYLGKDRLSRVNRNNVTRIVSDETRLILRKNLTNEIEFYEFCKQRLYLQYAALSHGKRFGEDDYLLVPEQQNEYNEDY
With B5, the MAPPIT interaction score was -0.136 (inactive) in [11] and 0.425 (inactive) in [12].

B6: Sras (protein)
chain: MKNLSETEAEVTMQENVVHESLPQIPVATSVSCCFVLAVLYVGSLYIWSTKHNRDHPTTVKRRFASVSMVMLAAPFFVYFFSSPELLSRVPFPKLLGLRLEGLWQAVVIPYSLTVLLFLGPIFVNMQNESVRSYFDLDYWRGSFGSIIWVRNHVIAPLSEEFVFRACMMPLILQSFSPLVAVFITPLFFGVAHLHHIAERLSLGVELSTALLIGLFQFIYTTLFGFYSAFLFARTGHVMAPILVHAFCNHMGLPDLQDLWQQDLWRRVVAIILYLAGFVGWMFLVPLATDPSIYDNTLYWNA
In the case of B6, the MAPPIT interaction score in [13] was -0.229 (inactive); in assay [14], 0.0475 (inactive).

B7: Inx7 (protein)
chain: MLNTFSSVRQYLKFDLTRVVIDNIVFKLHYRWTFVILLVATLLITSRQYIGEHIQCLSDGVVSPVINTFCFFTPTFTVVRDQNQTAYRPGSEPPGIGAFDPEKDTIKRHAYYQWVPFVLFFQALCFYIPHALWKSWEGGRIKALVFGLRMVGLTRYLKNDSLRIGKLNIPSMAEAEERVKDIRRTMIDRMRLNQSWGAHLVFAEVLNLINLLLQITWTNRFLGGQFLTLGPHALKNRWSDELSVLDLVFPKITKCKFHKFGDSGSIQMHDALCVMALNIMNEKIYIILWFWYAFLLIVTVLGLLWRILTLCFYRNVTFTRWSLYWAKPGQLDENELLAVIDKCNFSNWMFLFFLRSNLSEFLFKKVIYHLASEFPNPDHDNDVNAYREAPPTPAKNRYPELSGLDTIDSPLLHLRRNGSPSAGGAQGPSTSDMAKLPV
For the molecule B7, in [15], the MAPPIT interaction score was -0.387 (inactive).

B8: sicily (protein)
chain: MRRLVRNWNCRLLFNAKSGQEIVSHAGIHQEAKTNAIPREKKVIEADKNGYGAKHCMSLVEKYDYENYLCTLLLPRELRRAAFALRAFNVEVSRSVSGHQIEPQIAKMRLKFWHDSIDKCFEPDSQRSYVEDQPVLRELKHTVGSRKLNKVYLRRLVTARERPPTHAFESIRELEEYTEQTFSSLLLLLLEVGGVRDLNADHAASHLGKAQGIATLLRSIPLAGRQQAPCIPLEVLVLHGVSQERIIRSKSDDKGVEDCIFDVASAANTHLKLARQLHDKVPPQVRKIFLSAVATDAYLERLRRANFLLTHKSCVGRDTLLPARLFWKSLLNRF
On to B8, for which the MAPPIT interaction score in [16] (pair source set: Finley_Y2H) and in assay [16] (pair source set: Lit-BS-16) was -0.0114 (inactive) throughout.

B9: sala (protein)
chain: MKLLIALFALVTAVNAQNGFGQVGQGGYGGQGGFGGFGGIGGQAGFGGQIGFTGQGGVGGQVGIGQGGVHPGQGGFAGQGSPNQYQPGYGSPVGSGHFHGTNPVESGHFHENPHEYPEHHGDHHREHHEHHGHHEHHGHHRH
With B9, the MAPPIT interaction score in assay [17] is 0.14 (inactive); in [18], -0.194 (inactive).

B10: Fer1HCH (protein)
chain: MVKLIASLLLLAVVAQAYGDFKCSLAVPEITKDWVDMKDACIKGMRNQIQEEINASYQYLAMGAYFSRDTVNRPGFAEHFFKAAKEEREHGSKLVEYLSMRGQLTEGVSDLINVPTVAKQEWTDGAAALSDALDLEIKVTKSIRKLIQTCENKPYNHYHLVDYLTGVYLEEQLHGQRELAGKLTTLKKMMDTNGELGEFLFDKTL
For the molecule B10, the results for the MAPPIT interaction score in [19], in assay [20] and in assay [21] were -0.52 (inactive), 0.0556 (inactive) and -0.155 (inactive), respectively.

B11: Vha55 (protein)
chain: MNAQQAQREHVLAVSRDFISQPRLTYKTVSGVNGPLVILDEVKFPKFAEIVQLRLADGTVRSGQVLEVSGSKAVVQVFEGTSGIDAKNTLCEFTGDILRTPVSEDMLGRVFNGSGKPIDKGPPILAEDFLDIQGQPINPWSRIYPEEMIQTGISAIDVMNSIARGQKIPIFSAAGLPHNEIAAQICRQAGLVKLPGKSVLDDHTDNFAIVFAAMGVNMETARFFKQDFEENGSMENVCLFLNLANDPTIERIITPRLALTAAEFLAYQCEKHVLVILTDMSSYAEALREVSAAREEVPGRRGFPGYMYTDLATIYERAGRVEGRNGSITQIPILTMPNDDITHPIPDLTGYITEGQIYVDRQLHNRQIYPPVNVLPSLSRLMKSAIGEGMTRKDHSDVSNQLYACYAIGKDVQAMKAVVGEEALTPDDLLYLEFLTKFEKNFISQGNYENRTVFESLDIGWQLLRIFPKEMLKRIPASILAEFYPRDSRH
As for B11, in [22], the MAPPIT interaction score is -0.225 (inactive).

B12: frj (protein)
chain: MSIDDVIYVICLLGCIGAGSYVKKIADEGQRKLVSTGLGVLVVVIVSGLHSLHCFVSLALGTAAVLLVHPSKGHLVTFAVMFGYLVFFRIFDFYFGIPGHTNMIQMILTLKVSGIAFEKTAAWKRLQAHDEQKKNDQRDVHQESPIEITDYDVELQSLSAAEILHYSFNYIGVLTGPYYRYRTYRDYFEMPFKTYAPTVEATLEKLKYAVFYCALYLATNYMWPLDYALSDEFFNDRSFVYRLLYVWPTFFTFRARIYTGLTLSECVCTMAGFGAYPDESDPNNGEGPRKRYQHLKRDADKHTYNFTTIVNTRVLEVERCWTFREGMKHWNVCVQYWLAVNVYKLFPSKKYRTGATLLCSAYWHGFRPGHYFCIMGAPFYVSLEDMWDKLVRKSATGTSRRVIDVIFWIFKWFAFSYLGEAFLLSSFGNIWRFYSSVYHIGYISWAAMTALGFYLTSQRKAAERRKKRAAEKAAGGDGIAAAIEKEKAQ
Turning to B12, the MAPPIT interaction score in assay [15] is 0.0283 (inactive).
